# From PubChem BioAssay (NCATS)
# Inconclusive results are not listed. Where a call stands in place of a potency, no number is given. The source made the active and inactive calls. The call rests on the fitted dose curve; in most records, active means well fitted curve in the direction sought with a large enough effect; inconclusive means small, poorly fitted or top-dose-only effect, or another doubt; inactive means no such curve, though single readings can be large; an effect the other way counts as inactive or inconclusive.
# Assays:
# [1] = qHTS for inhibitors of adenylyl cyclases using a fission yeast platform: a pilot screen against the NCATS LOPAC library (AID 1347410)
# Procedure, shortened: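 Fission yeast qHTS: CHP2027 cells (AC9-GNAS-PDE4D2, fbp1-GFP), 5x10^6 cells/mL working density, EMM + His/Lys/Ura; LOPAC at up to 57 µM final; 18 h dark, 30C; GFP by laser cytometry. DPI positive control, DMSO vehicle.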
# [2] = molecular target: Protein phosphatase 1D (Homo sapiens) (UniProt O15297); experiment: RapidFire Mass Spectrometry qHTS Assay for Modulators of WT P53-Induced Phosphatase 1 (WIP1) (AID 1347424);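 further: amount of dephosphorylated VEPPL-S-QETFS peptide product formed by WIP1; series mostly up to about 63 µM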
# Protein phosphatase 1D (Homo sapiens), sequence (O15297 whole entry, looked up): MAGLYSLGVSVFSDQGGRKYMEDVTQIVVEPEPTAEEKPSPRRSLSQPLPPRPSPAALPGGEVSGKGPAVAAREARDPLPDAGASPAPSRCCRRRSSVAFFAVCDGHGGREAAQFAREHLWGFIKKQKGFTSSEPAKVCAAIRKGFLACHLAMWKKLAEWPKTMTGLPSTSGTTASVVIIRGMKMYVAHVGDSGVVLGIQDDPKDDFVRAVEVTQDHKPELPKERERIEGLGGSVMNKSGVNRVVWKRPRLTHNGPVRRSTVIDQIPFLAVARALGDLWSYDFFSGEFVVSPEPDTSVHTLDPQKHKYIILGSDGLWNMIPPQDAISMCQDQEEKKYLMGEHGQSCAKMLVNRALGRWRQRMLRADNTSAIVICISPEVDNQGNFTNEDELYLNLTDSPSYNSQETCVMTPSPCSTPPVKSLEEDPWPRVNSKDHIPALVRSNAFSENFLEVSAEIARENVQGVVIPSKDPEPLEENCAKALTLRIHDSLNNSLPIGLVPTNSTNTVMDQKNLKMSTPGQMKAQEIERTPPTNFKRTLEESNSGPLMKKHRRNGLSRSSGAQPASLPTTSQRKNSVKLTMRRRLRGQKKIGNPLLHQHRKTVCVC
# Procedure, shortened: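 WIP1 (10 nM final) was preincubated 1 h at room temperature with compounds in Tris-HCl pH 7.5, 30 mM MgCl2, TCEP, EGTA, BSA; 2 uM VEPPL-pS-QETFS phosphopeptide was added for 5 min, quenched with formic acid, and dephosphorylated product quantified by RapidFire MS.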
# [3] = molecular target: Protein phosphatase 1D (Homo sapiens) (UniProt O15297); experiment: Rhodamine-PBP qHTS Assay for Modulators of WT P53-Induced Phosphatase 1 (WIP1) (AID 1347425)
# Procedure, shortened: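 Steps: enzyme with Rh-PBP sensor and compounds, room-temperature incubation of 1 hr, baseline read, addition of VEPPL-pS-QETFS (10 uM final), kinetic fluorescence reads at 525/598 nm. Activity equals final minus baseline signal.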
# [4] = Validation qHTS assay for inhibitors of Activation Induced Cytidine Deaminase (AID): UDG Counterscreen signal (AID 1347427); further: potency means the concentration at half of the fitted maximal effect
# Procedure, shortened: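 Counterscreen read of UDG activity (2 U/mL, 4/3x) in the FRET deamination format with AID (1 uM, 4/3x), DJC20/DJC23 substrates (250 nM, 4x), 4 h at room temperature. NaOH stop, fluorescence at 560 ex/665 em.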
# [5] = Primary qHTS for inhibitors of La Crosse Virus (LACV) - induced cell death in SH-SY5Y cells (AID 1508616); further: potency means the concentration at half of the fitted maximal effect
# Procedure, shortened: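 Luminescent ATP readout (ATPLite 1step, 5 min room temperature) measured rescue from LACV-induced death after 6 days of infection at 0.01 MOI; normalized to infected DMSO wells and uninfected DMSO wells.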
# [6] = molecular target: Calcium and integrin-binding protein 1 (Homo sapiens) (UniProt Q99828); experiment: Validation qHTS for Identification of Calcium Integrin Binding protein 1 (CIB1) Competitor (AID 1508618)
# Calcium and integrin-binding protein 1 (Homo sapiens), sequence (Q99828 whole entry, looked up): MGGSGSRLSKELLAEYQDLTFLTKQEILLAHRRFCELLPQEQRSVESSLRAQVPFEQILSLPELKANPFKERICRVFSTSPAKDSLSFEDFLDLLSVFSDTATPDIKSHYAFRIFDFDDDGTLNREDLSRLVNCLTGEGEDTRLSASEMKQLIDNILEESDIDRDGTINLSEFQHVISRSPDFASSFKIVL
# Procedure, shortened: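 In this qHTS validation, the LOPAC set (up to 114 uM) was tested for blocking CIB1 binding to a fluorescein-tagged alphaIIb peptide, with FP detection at 480/540 nm.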
# [7] = molecular target: Calcium and integrin-binding protein 1 (Homo sapiens) (UniProt Q99828); experiment: Primary qHTS for Identification of Calcium Integrin Binding Protein 1 (CIB1) Competitor (AID 1508620);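 further: GST tagged CIB1 binding a fluorescein labelled alphaIIb integrin peptide tracer; top concentration of the series differs between compounds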
# Procedure, shortened: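 Fluorescence polarization competition: CIB1-GST (1 uM final) preincubated with compound 15 min at room temperature, then FITC-labeled alphaIIb peptide (100 nM final) added for another 15 min. Polarization read at Ex 480/Em 540.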
# [8] = molecular target: Single-stranded DNA cytosine deaminase (Homo sapiens) (UniProt Q9GZX7); experiment: Validation qHTS assay for inhibitors of Activation Induced Cytidine Deaminase (AID): AID signal (AID 1347429)
# Single-stranded DNA cytosine deaminase (Homo sapiens), sequence (Q9GZX7 whole entry, looked up): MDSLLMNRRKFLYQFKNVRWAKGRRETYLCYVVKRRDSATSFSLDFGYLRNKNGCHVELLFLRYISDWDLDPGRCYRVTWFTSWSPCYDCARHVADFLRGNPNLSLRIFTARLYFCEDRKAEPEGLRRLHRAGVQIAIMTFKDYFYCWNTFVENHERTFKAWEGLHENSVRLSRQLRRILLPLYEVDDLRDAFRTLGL
# Procedure, shortened: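 AID and UDG were combined and compounds added at final up to 114 uM, then DJC20/DJC23 FRET substrate was added for 4 hr at room temperature. NaOH was then added for 30 min before fluorescence was read at 540/590 nm.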
# [9] = qHTS to identify inhibitors of the type 1 interferon - major histocompatibility complex class I in skeletal muscle: primary screen against the NCATS Mechanism Interrogation Plate v5.0 (MIPE) Libary (AID 1347411); further: nearly all actives have a fitted effect of over 65% in size; further: potency means the concentration at half of the fitted maximal effect
# Procedure, shortened: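 Immortalized human C25cl48 myoblasts with HiBit knocked into endogenous HLA-B*08:01 were stimulated with 4.0 ng/ml IFN-beta and exposed to compounds (11-point 1:3 titration, top 46 uM final) for 24 hrs at 37 C; HiBiT lytic luminescence measured.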
SMILES,outcome [1],Potency [2],outcome [3],Potency [4],Potency [5],outcome [6],Potency [7],outcome [8],Potency [9]
NNc1nncc2ccccc12,inactive,inactive,inactive,39.8 µM (active),inactive,inactive,inactive,–,–
Cc1cccc(C#Cc2ccccc2)n1,inactive,–,–,inactive,inactive,inactive,inactive,inactive,–
CN(C)C(=O)[C@H](O)[C@H](Cc1ccccc1)NC(=O)c1cc2cc(Cl)ccc2[nH]1,inactive,–,–,–,–,inactive,inactive,–,inactive
COc1ccc2cc([C@H](C)C(=O)O)ccc2c1,inactive,inactive,inactive,inactive,inactive,inactive,inactive,inactive,inactive
c1cnc2cc3c(cc2n1)C1CNCC3C1,inactive,inactive,inactive,–,inactive,inactive,inactive,–,inactive
CN(C)CCCC1(c2ccc(F)cc2)OCc2cc(C#N)ccc21 (stereo not drawn),inactive,–,–,inactive,inactive,inactive,–,inactive,–
CC1(C)C(=O)N(CCN2CCC(C(=O)c3ccc(F)cc3)CC2)c2ccccc21,inactive,–,–,inactive,inactive,inactive,inactive,inactive,–
Clc1ccc2c(N3CCN(CCCN4CCN(c5ccnc6cc(Cl)ccc56)CC4)CC3)ccnc2c1,inactive,–,–,–,–,inactive,–,–,inactive
CC(=O)NC[C@H]1CN(c2ccc(N3CCOCC3)c(F)c2)C(=O)O1,inactive,–,–,–,–,–,–,–,inactive
CCOC(=O)C1=C(O)C(=O)N(Cc2ccccc2)C1,inactive,–,–,–,–,inactive,inactive,–,inactive
Oc1ccc(-c2nc(-c3ccc(F)cc3)c(-c3ccncc3)[nH]2)cc1,inactive,–,–,inactive,inactive,inactive,inactive,inactive,inactive
NC(=NCc1ccccc1)NC(=O)c1nc(Cl)c(N)nc1N,inactive,–,–,inactive,inactive,inactive,inactive,inactive,–
O=Nc1c(-c2c(O)[nH]c3cc(Br)ccc23)[nH]c2ccccc12,inactive,–,–,inactive,–,inactive,inactive,inactive,14.7 µM (active)
CC1(C)NC(=O)N(c2ccc([N+](=O)[O-])c(C(F)(F)F)c2)C1=O,inactive,inactive,inactive,inactive,inactive,inactive,inactive,inactive,inactive
C[C@H](Cc1ccc(O)c(O)c1)[C@@H](C)Cc1ccc(O)c(O)c1,inactive,–,–,–,1 µM (active),inactive,–,inactive,inactive
O=C(CCc1ccc(O)cc1)c1c(O)cc(O)cc1O,inactive,–,–,inactive,inactive,inactive,inactive,inactive,–
O=c1c(O)c(-c2cc(O)c(O)c(O)c2)oc2cc(O)cc(O)c12,inactive,–,–,inactive,inactive,inactive,inactive,inactive,inactive
CCOC(=O)C(C)Oc1cccc2c(=O)n(CC(=O)Nc3ccc4c(c3)OCCO4)ccc12 (stereo not drawn),inactive,–,–,inactive,inactive,inactive,inactive,inactive,inactive
O=C1c2ccccc2-c2n[nH]c3cccc1c23,inactive,–,–,inactive,inactive,–,inactive,–,16.5 µM (active)
CNC[C@H](O)c1ccc(O)c(O)c1,inactive,inactive,inactive,inactive,inactive,inactive,inactive,inactive,inactive
O=C1NC(=O)C(c2ccccc2[N+](=O)[O-])=C1Nc1ccc(O)c(Cl)c1,inactive,–,–,inactive,inactive,–,inactive,inactive,–
O=c1cc(N2CCOCC2)oc2c(-c3ccccc3)cccc12,inactive,–,–,inactive,–,–,inactive,inactive,inactive
O=c1c(O)c(-c2ccc(O)cc2O)oc2cc(O)cc(O)c12,inactive,–,–,inactive,inactive,–,–,inactive,inactive
Cc1cc(O)c2c(c1)C(=O)c1cc(O)cc(O)c1C2=O,inactive,–,–,inactive,inactive,–,inactive,inactive,inactive
Nc1nc(OCc2ccccc2)c2[nH]cnc2n1,inactive,–,–,inactive,inactive,inactive,–,inactive,inactive
Cc1cc(Cl)ccc1OCCCC(=O)NO,inactive,–,–,–,–,inactive,inactive,–,inactive
COc1ccccc1N1CCN(CCN(C(=O)C2CCCCC2)c2ccccn2)CC1,inactive,–,–,inactive,inactive,inactive,inactive,inactive,inactive
Cc1c(OCC(F)(F)F)ccnc1CS(=O)c1nc2ccccc2[nH]1 (stereo not drawn),inactive,inactive,inactive,inactive,inactive,inactive,inactive,inactive,inactive
O=C(O)c1cccnc1Nc1cccc(C(F)(F)F)c1,inactive,–,inactive,inactive,inactive,inactive,–,inactive,–
